# Screening data (PubChem BioAssay)
# Shown are actives, neighbours in structure and some others; about 7.2% of the full set was active somewhere.
# SUMO Mot1 rescue: blocks SUMOylation pathway, rescuing yeast Mot1-301 growth; S. cerevisiae Mot1-301 growth rescue, ATP luminescence, 38.5C; percent above DMSO median, 100 means doubled; hit rate 1% among 320,000; growth rescue, % at 18.8 µM; AID 2716;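 active means every valid replicate shows activation above 250% relative to neutral control wells; inactive means the rest, any valid replicate at or below 250%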;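 further: OY570 slx delta 5 strain wells were the positive control but not used for scaling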
# Efflux pump inh: inhibitors of Candida antifungal efflux pumps expressed in yeast; S. cerevisiae Candida pump triplex, Nile Red efflux; inhibition, % at 10 µM; hit rate 0.44% among 330,000; AID 485275;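 active means plate passing quality check with inhibition over a set limit, or well fluorescence over plate mean plus 4 SD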;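 further: Nile Red retained in pooled yeast measured as flow cytometry median fluorescence; 0% = buffer negative control and 100% = Enniatin B positive control; higher means more Nile Red kept so more efflux inhibition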
# VLA-4 inh: inhibition in a human VLA-4 binding assay. inhibition, % (about 7 µM as worked out from the volumes in the protocol). P13612. VLA-4 expressing cells, ligand binding flow cytometry. hit rate 0.2% among 330,000; in the data active means inhibition above about 50%
# ALR H2O2 inh: inhibitors of human sulfhydryl oxidase ALR | hit rate 3.8% among 290,000 | inhibition, % (no concentration beside the values) | AID 485317 | purified ALR, DTT oxidation, H2O2 HRP-luminol luminescence | P55789;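 active means mean replicate inhibition above about 79%, with every replicate also reaching it, limit read from the data; inconclusive means only one of the two criteria met; inactive means mean below limit and not every replicate reaching it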
# AHR activator: activators of human aryl hydrocarbon receptor; P35869; AHR-responsive luciferase reporter cells, luminescence; activation, % at 5 µM; hit rate 2.5% among 320,000; AID 2796; in the data active means activation above about 47%;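 further: 0% = vehicle wells and 100% = reference agonist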
# Target sequence (P35869 whole entry, looked up): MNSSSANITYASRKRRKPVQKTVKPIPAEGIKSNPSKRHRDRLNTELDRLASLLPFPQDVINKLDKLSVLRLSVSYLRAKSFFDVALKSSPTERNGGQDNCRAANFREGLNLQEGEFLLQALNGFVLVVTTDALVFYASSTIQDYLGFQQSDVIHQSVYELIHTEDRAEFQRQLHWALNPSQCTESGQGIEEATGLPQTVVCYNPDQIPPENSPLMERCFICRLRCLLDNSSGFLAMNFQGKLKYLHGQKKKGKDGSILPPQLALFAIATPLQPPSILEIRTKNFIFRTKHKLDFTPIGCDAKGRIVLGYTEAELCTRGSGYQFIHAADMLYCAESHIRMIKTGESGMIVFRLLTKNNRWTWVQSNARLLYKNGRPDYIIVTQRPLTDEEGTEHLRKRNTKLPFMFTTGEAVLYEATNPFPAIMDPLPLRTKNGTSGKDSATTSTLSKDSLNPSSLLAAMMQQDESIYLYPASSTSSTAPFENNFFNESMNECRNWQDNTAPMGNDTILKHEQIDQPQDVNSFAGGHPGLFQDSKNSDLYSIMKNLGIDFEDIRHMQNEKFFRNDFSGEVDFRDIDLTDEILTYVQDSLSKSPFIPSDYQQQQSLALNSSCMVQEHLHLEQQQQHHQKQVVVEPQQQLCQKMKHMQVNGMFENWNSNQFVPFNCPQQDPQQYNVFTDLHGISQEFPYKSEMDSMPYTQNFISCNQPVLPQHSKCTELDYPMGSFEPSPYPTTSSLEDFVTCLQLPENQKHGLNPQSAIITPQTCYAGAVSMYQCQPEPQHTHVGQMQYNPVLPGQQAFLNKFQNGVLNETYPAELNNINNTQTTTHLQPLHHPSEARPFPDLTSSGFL
# Bfl-1 A1 inh: inhibitors of the anti-apoptotic protein A1, read as caspase activation; MEF A1-2A-BIM cells, Caspase-Glo 3/7 luminescence, 3 h; percent of clofoctol response, vehicle zero; hit rate 0.066% among 330,000; AID 2462; caspase activation, % (test concentration not listed);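 active means over half of replicate activation scores above 10%, or exactly half above 10 with the replicate mean above 10; inconclusive means replicate mean below 10 yet half the replicates above 10; inactive means over half of replicates below 10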
# VLA-4 allo CP: confirmation of allosteric modulators of human VLA-4 integrin; inhibition, % at 6.7 µM; hit rate 2% among 1,300; shares compounds with VLA-4 inh; U937 cells, HUTS-21 LIBS mAb binding, flow cytometry; LDV ligand present at threefold Kd; in the data active means inhibition above about 40%;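 further: 0% = ligand without compound and 100% = no ligand background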
# Active calls of the source: *; ? = inconclusive; · = no result shown; ! = not active in a repeat.
SMILES,SUMO Mot1 rescue,Efflux pump inh,VLA-4 inh,ALR H2O2 inh,AHR activator,Bfl-1 A1 inh,VLA-4 allo CP
CN(C(=O)CSc1nc2c(cnn2-c2ccccc2)c(=O)[nH]1)C1CCS(=O)(=O)C1 (stereo not given),4,0,-16,0,1,0,·
CC1CN(C(=O)c2cc(Br)c(Br)s2)CC(C)O1 (stereo not given),24,0,-20,3,0,1,·
CC(=O)Nc1nc(COc2ccc3ccccc3c2)cs1,17,0,56*,-10,0,-4,5
CCOc1ccc2nc(N/C(N)=N/C(=S)Nc3ccc(C)c(C)c3)nc(C)c2c1,-11,0,-6,-2,8,0,·
CCSC(=O)NC1CCCCC1,-5,0,23,8,-4,0,·
CCCc1c(C(=O)N/N=C/c2cccnc2)nnn1-c1nonc1N,-6,0,6,-2,21,0,·
Cc1cc(C)nc(Nc2cccc(Cl)c2)n1,0,0,8,1,·,1,·
COc1ccc(CC(=O)NC(C)c2nnc(SCC(=O)Nc3ccccc3)n2C)cc1 (stereo not given),·,0,24,10,0,1,·
CCCN1CCN(CCCNC(=O)c2ccc3nc(N4CCC(C)CC4)sc3c2)CC1,3,0,10,13,-8,0,-2
CCNC(=S)/N=C(/Nc1ccc(OC)cc1)Nc1nc(C)cc(C)n1,-17,0,1,-8,8,1,·
O=c1c2ccccc2nnn1CSc1nnc2sc3ccccc3n12,·,0,-11,-1,37,-5,·
CSc1ccc2c(c1)C(N1CCN(C)CC1)Cc1ccccc1S2 (stereo not given),-7,0,55*!,-50,4,0,22
COc1ccc(CC(=O)NNC(=O)CSc2ccc(C)cc2)cc1,·,0,53*,-4,0,-2,4
Cc1ccc2nc(-c3ccccn3)cc(C(=O)N3CCN(c4ncccn4)CC3)c2c1,6,0,7,-5,0,0,·
CCOC(=O)c1c(NCCN(C)C)c2ccccc2[nH]c1=O,-6,0,-10,-3,2,1,·
Cc1ccc(S(=O)(=O)N(CCC#N)CCN2CCCC2)cc1,8,0,6,-13,-2,1,·
O=C(CN1C(=O)NC2(CCCCC2)C1=O)NNC(=O)C1CC1,-9,0,-11,-4,-2,1,·
O=C(CSc1nc2ccccc2c(=O)n1-c1ccc(SC(F)F)cc1)Nc1ccc(N2CCOCC2)cc1,91,0,-2,7,-1,0,·
Nc1ccccc1C#Cc1ccccc1,-13,·,·,5,21,-6,·
CCOC(=O)C1CCN(C(=O)c2cc3cc(F)ccc3[nH]2)CC1,-16,0,20,-1,·,-2,·
COc1ccc(-c2csc(Nc3ncccc3C)n2)cc1,35,0,92*,1,37,-19,-1
Cc1nn(C)c(C)c1S(=O)(=O)N(CC(=O)NCc1ccco1)c1ccc(C(C)C)cc1,7,0,64*,-3,-1,1,7
CCNC(=S)NNC(=O)c1nn(C)c(C)c1Cl,·,0,3,11,-4,0,·
Cc1ccc(SCc2nc(N)nc(Nc3ccccc3C)n2)cc1C,14,0,54*,14,11,0,-6
COc1cccc(C2CC(=O)Nc3cc(OC)c(OC)c(OC)c32)c1OC (stereo not given),4,0,2,-4,0,0,-1
SMILES,SUMO Mot1 rescue,Efflux pump inh,VLA-4 inh,ALR H2O2 inh,AHR activator,Bfl-1 A1 inh,VLA-4 allo CP
C/C(=N\Nc1ccc(F)cc1)c1ccc(N2CCOCC2)c(F)c1,40,0,7,5,16,0,·
Cc1ccc(C(=O)NCCCc2ccccc2)s1,-8,0,18,-3,5,-1,·
COc1ccc(-n2cnc3cc(C(=O)NCCN4CCOCC4)ccc32)cc1,-4,0,43,-9,3,0,-7
CCCNC(=O)c1ccccc1NC(=O)COc1ccc(OC)cc1,4,0,·,-4,-1,-1,-9
C[C@]12CCC(=O)C=C1CC[C@@H]1[C@@H]2[C@@H](O)C[C@@]2(C)[C@H]1CC[C@]2(O)C(=O)COC(=O)CCC(=O)O,11,0,53*!,0,4,-1,4
CCOC(=O)c1c(NC(=O)COc2ncnc3sccc23)sc2c1CCC2,-6,0,70*,-5,5,0,8
Cc1ccccc1NS(=O)(=O)c1ccc(C(=O)NCC(c2ccco2)N2CCCCC2)cc1 (stereo not given),3,0,0,-3,2,-1,·
COc1cccc(C(=O)Nc2ncc3c(n2)CC(C)CC3=O)c1 (stereo not given),6,0,62*,-23,1,-1,0
COCCCNC(=O)CCc1nnc(Cc2ccc(-c3ccccc3)cc2)o1,362,0,-5,·,0,?,·
Cc1c(C(=O)N2CCN(c3ccc(F)cc3)CC2)sc2ncnc(N3CCN(c4ccccn4)CC3)c12,24,0,6,-3,2,-1,·
Cc1cccc(OCCC(=O)Nc2ccc(F)c(Cl)c2)c1,10,0,-6,62,-1,0,·
O=C(C1CC1)N1CCN=C1SCc1cccc(C(F)(F)F)c1,16,0,-5,?,6,-1,·
Cc1nnc(NC(=O)CSc2ccc3nnc(-c4cccnc4)n3n2)s1,4,0,54*,-4,4,1,3
COc1cccc(CNC(=O)Nc2cccs2)c1,78,0,92*,99*,4,0,-1
COc1ccc(CNCCNC(=O)c2cccs2)cc1OC,33,0,65*,-2,2,-1,0
O=C(CSc1nc2ccccc2[nH]1)c1ccc(Cl)s1,7,0,5,·,-3,0,·
CC(C)Oc1ccccc1C1CC(=O)Nc2cc3c(cc21)OCO3 (stereo not given),2,0,57*,7,17,1,42*
Cc1ccc(S(=O)(=O)N2CCOCC2)cc1NC(=O)C(c1ccc(Cl)cc1)C(C)C (stereo not given),10,0,-14,-6,2,1,·
O=C(NCC1CC1)c1cc([N+](=O)[O-])cc([N+](=O)[O-])c1,-12,0,4,-24,0,0,·
COC(=O)Cc1c(C)c2ccc(OCC(=O)N3CCCC(C)C3)c(C)c2oc1=O (stereo not given),-18,0,7,-7,0,1,·
